Screens (PubChem BioAssay)
HPGD inh = blocks human HPGD enzyme activity; 150,000 tested, 4.3% active; purified HPGD, NADH fluorescence kinetic, PGE2 substrate; Potency, µM, most hits filed as inhibitors; P15428
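20 nM HPGD preincubated 15 min at room temperature with compound in 50 mM Tris-HCl pH 8, 0.01% Tween 20. Started with 1 mM NAD+ and 30 uM prostaglandin E2; NADH fluorescence (360/450 nm) read 5 times over 30-s intervals, last minus first.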
PNC assembly inh = perinucleolar compartment assembly inhibition; PC3M PTB-GFP, PNC prevalence imaging, 16 h; hits give low values; activity change (PNC), negative = inhibition, % at 10 µM; 140,000 tested, 3.1% active; AID 2417;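 active = readout at or below -70, meaning at least 70% loss of cells showing the perinucleolar compartment, a nuclear body marking cancer cells; inconclusive = readout between -30 and a set limit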
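Read-out is percentage of cells bearing a perinucleolar compartment, from automated 20x imaging of fixed, Hoechst-stained PC3M PTB-GFP cells. Cells were seeded 4 h, then exposed 16 h to compound (23 nl of library stock) in duplicate plates.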
NPSR antagonist = blocks cAMP signaling of the human neuropeptide S receptor. 220,000 tested, 1% active. CHO-NPSR cells, cAMP TR-FRET, antagonist mode. Potency, µM (titrated, usually from 38.3 µM), most hits filed as inhibitors. AID 1461; active = well fitted curve in the direction sought with a large enough effect; inconclusive = small, poorly fitted or top-dose-only effect, or another doubt; inactive = no such curve, though single readings can be large; an effect the other way counts as inactive or inconclusive; note: nearly all actives have a fitted effect of over 50% in size
IMPase cell inh = cell-permeable inhibitors of inositol monophosphatase (IMPase) | CHO-M1 cells, IP1 accumulation, HTRF TR-FRET ratio | inhibition (IP1 accumulation), % at 46.1 µM | 120,000 tested, under 10 active | AID 901; active = well fitted curve in the direction sought with a large enough effect in the signal ratio, not every such curve was filed as active; inconclusive = small, poorly fitted or top-dose-only effect, or a change in a side signal; inactive = no such curve, though single readings can be large or run the other way; the % refers to the signal ratio;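 note: cells stimulated with carbachol in lithium chloride buffer; higher means more IMPase inhibition seen as more IP1 and lower FRET ratio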
Target sequence (P97697 whole entry, looked up): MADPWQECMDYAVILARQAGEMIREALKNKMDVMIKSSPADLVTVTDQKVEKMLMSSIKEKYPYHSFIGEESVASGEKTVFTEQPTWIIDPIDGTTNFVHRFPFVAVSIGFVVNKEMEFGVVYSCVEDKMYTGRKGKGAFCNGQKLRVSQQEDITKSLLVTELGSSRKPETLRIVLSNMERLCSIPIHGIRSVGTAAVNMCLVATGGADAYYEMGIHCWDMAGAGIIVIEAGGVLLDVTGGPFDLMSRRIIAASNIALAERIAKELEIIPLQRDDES
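Cellular IMPase inhibition is scored as a rise in cytosolic IP1, detected by competitive TR-FRET between d2-labelled IP1 and a europium anti-IP1 antibody. M1-expressing CHO cells were stimulated with carbachol for 30 min at 37C, with lithium (50 mM LiCl) present in the buffer.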
ALDH1A1 block = blocks purified human ALDH1A1 activity; AID 1030; Purified ALDH1A1, NADH fluorescence, propionaldehyde substrate; P00352; 220,000 tested, 7.3% active; Potency, µM (titrated, usually from 75.3 µM), hits mostly inhibitors
Target sequence (P00352 whole entry, looked up): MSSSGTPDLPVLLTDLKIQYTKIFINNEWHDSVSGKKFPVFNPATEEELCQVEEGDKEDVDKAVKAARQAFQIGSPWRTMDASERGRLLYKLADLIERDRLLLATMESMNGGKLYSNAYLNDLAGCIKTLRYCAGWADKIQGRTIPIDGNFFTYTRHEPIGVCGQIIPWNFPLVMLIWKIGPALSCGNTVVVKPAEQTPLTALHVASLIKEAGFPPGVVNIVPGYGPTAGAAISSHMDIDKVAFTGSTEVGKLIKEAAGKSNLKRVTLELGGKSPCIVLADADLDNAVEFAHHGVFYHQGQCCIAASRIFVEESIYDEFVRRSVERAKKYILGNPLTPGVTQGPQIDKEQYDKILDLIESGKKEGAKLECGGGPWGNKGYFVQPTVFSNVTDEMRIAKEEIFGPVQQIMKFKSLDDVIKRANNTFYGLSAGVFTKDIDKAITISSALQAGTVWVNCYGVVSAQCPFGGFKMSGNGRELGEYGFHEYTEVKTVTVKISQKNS
IMPase Li cell = membrane-permeable IMPase blocker, potentiated with lithium. CHO-M1 cells, IP1 TR-FRET (IP-One), carbachol + lithium. 210,000 tested, 0.35% active. Potency, µM (series often up to 59.4 µM), usual class: inhibitors; active = well fitted curve in the direction sought with a large enough effect; inconclusive = small, poorly fitted or top-dose-only effect, or another doubt; inactive = no such curve, though single readings can be large; an effect the other way counts as inactive or inconclusive;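 note: IP1 builds up when IMPase is blocked and the TR-FRET signal falls; nearly all actives have a fitted effect of over 50% in size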
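CHO-M1, 2000 cells/well, 16–30 h culture; cpd + low Li+, 30 min 37C; lysis with d2-IP1/Eu-anti-IP1 Ab, 10 min RT; TR-FRET 665/620 ratio and 620 channel; AC50 via Hill.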
Hits are given with their value; ! = not confirmed by another sample; [ ] = dose if it differs, or a comment. A selection: hits, their analogues and other compounds. The true share with any hit is near 11%. Unless noted, calls come from the whole dose curve; as a rule, active = well fitted inhibition curve with a large enough effect (not every such curve was filed as active); inconclusive = small, poorly fitted or top-dose-only effect, or another doubt; inactive = no such curve, though single readings can be large or run the other way.

What do the screens show for `O=c1cc(CNc2cc(Cl)ccc2Cl)nc2sccn12`?
HPGD inh: inactive; PNC assembly inh: -113; NPSR antagonist: inactive; ALDH1A1 block: inactive; IMPase Li cell: inactive

Results for CCn1cc(S(=O)(=O)CC(=O)Nc2cc(C)ccc2C)c2ccccc21 ?
HPGD inh: inactive; PNC assembly inh: inactive; NPSR antagonist: inactive; IMPase cell inh: inactive; ALDH1A1 block: inactive; IMPase Li cell: inactive

Results for CCn1c(SCC(=O)N/N=C/C=C/c2ccccc2[N+](=O)[O-])nnc1-c1ccc(Cl)cc1 ?
HPGD inh: inactive; PNC assembly inh: inconclusive; NPSR antagonist: inactive; IMPase cell inh: inactive; ALDH1A1 block: 4.5µM; IMPase Li cell: inactive

Results for CC(/C=N/n1c(-c2ccco2)n[nH]c1=S)=C\c1ccco1 ?
HPGD inh: 14µM; PNC assembly inh: inactive; NPSR antagonist: inactive; IMPase cell inh: inactive; ALDH1A1 block: 32µM; IMPase Li cell: inactive

What do the screens show for `COc1ccc2c(c1OC)C(=O)OC2CC(=O)c1ccc(O)cc1` (stereo not drawn)?
HPGD inh: 25.1µM; PNC assembly inh: inconclusive; NPSR antagonist: inconclusive; IMPase cell inh: inactive; ALDH1A1 block: 28.2µM; IMPase Li cell: inactive

How did CC(O)CNc1nc2c(c(=O)n(C)c(=O)n2C)n1C/C=C/c1ccccc1 (stereo not drawn) do in these assays?
HPGD inh: inactive; PNC assembly inh: inactive; NPSR antagonist: inactive; IMPase cell inh: inactive; ALDH1A1 block: inactive; IMPase Li cell: inactive

What do the screens show for `CCN(CC)C(=O)CSc1nc2ccccc2c(=O)n1OC`?
HPGD inh: inactive; PNC assembly inh: inactive; NPSR antagonist: inactive; IMPase cell inh: inactive; ALDH1A1 block: inconclusive; IMPase Li cell: inactive

Results for Cc1ccc(OCC(=O)N/N=C/c2cc([N+](=O)[O-])ccc2N2CCCCC2)cc1 ?
HPGD inh: inactive; PNC assembly inh: inconclusive; NPSR antagonist: inactive; IMPase cell inh: inactive; ALDH1A1 block: inconclusive; IMPase Li cell: inactive

Results for COc1cccc(-c2cc(=O)c3ccccc3o2)c1N ?
HPGD inh: 13µM; NPSR antagonist: inactive; IMPase cell inh: inactive; ALDH1A1 block: inconclusive; IMPase Li cell: inactive

What do the screens show for `c1ccc2c(c1)oc1c(Nc3ccc(CN4CCOCC4)cc3)ncnc12`?
HPGD inh: inactive; PNC assembly inh: inactive; NPSR antagonist: inactive; IMPase cell inh: inactive; ALDH1A1 block: 20µM; IMPase Li cell: inactive

How did CN1CCc2c(sc3c2C(=O)NC(c2cn(Cc4ccccc4)c4ccccc24)N3)C1 (stereo not drawn) do in these assays?
HPGD inh: inconclusive; PNC assembly inh: -103.5; NPSR antagonist: inactive; IMPase cell inh: inactive; ALDH1A1 block: inconclusive; IMPase Li cell: inactive

Results for CCOc1ccccc1C(=O)Nc1ccccc1-c1ccccc1 ?
HPGD inh: inactive; PNC assembly inh: inactive; NPSR antagonist: inactive; ALDH1A1 block: inconclusive; IMPase Li cell: inactive

What do the screens show for `COc1ccccc1N1CCN(C(=O)CSc2nc3ncnc(N)c3[nH]2)CC1`?
HPGD inh: inactive; PNC assembly inh: inconclusive; NPSR antagonist: inactive; IMPase cell inh: inactive; ALDH1A1 block: 28.2µM; IMPase Li cell: inactive

How did CCOC(=O)C1(CC2CCCCO2)CCN(Cc2nc(C(C)C)cs2)CC1 (stereo not drawn) do in these assays?
NPSR antagonist: inactive; ALDH1A1 block: inactive; IMPase Li cell: inactive

What do the screens show for `CCOC(=O)c1c(C)oc2c1cc(O)c1ccccc12`?
HPGD inh: inactive; PNC assembly inh: inactive; NPSR antagonist: inactive; IMPase cell inh: inactive; ALDH1A1 block: inactive; IMPase Li cell: inactive

How did CSc1nc(C(=O)N2CCc3c([nH]c4ccccc34)C2c2ccccn2)cs1 (stereo not drawn) do in these assays?
NPSR antagonist: inconclusive; ALDH1A1 block: inactive; IMPase Li cell: inactive

What do the screens show for `CCOC(=O)c1sc(NC(=O)c2ccc(CC)s2)nc1C`?
HPGD inh: inactive; PNC assembly inh: inactive; NPSR antagonist: inactive; IMPase cell inh: inactive; ALDH1A1 block: inconclusive; IMPase Li cell: inactive

What do the screens show for `COc1cccc(CNC(=O)N[C@@H](C)C(=O)O)c1`?
NPSR antagonist: inactive

Results for CC(C)c1ccccc1NC(=O)CSc1nnc(COc2ccccc2Cl)o1 ?
IMPase cell inh: inactive

What do the screens show for `Cc1oc(C)c(C(=O)O)c1COc1ccc(C(=O)O)cc1`?
HPGD inh: inactive; PNC assembly inh: inactive; NPSR antagonist: inactive; IMPase cell inh: inactive; ALDH1A1 block: inactive; IMPase Li cell: inactive

How did c1ccc(Cn2c(SCc3cn4cccnc4n3)nnc2-c2ccco2)cc1 do in these assays?
HPGD inh: inactive; PNC assembly inh: inconclusive; NPSR antagonist: inactive; IMPase cell inh: inactive; ALDH1A1 block: inconclusive; IMPase Li cell: inactive

Results for N#CC(C#N)=C1C=CC=CN1/C(=C\c1ccco1)C(=O)c1ccc(Br)cc1 ?
HPGD inh: 16µM; PNC assembly inh: inactive; NPSR antagonist: inconclusive; IMPase cell inh: inactive; ALDH1A1 block: inconclusive; IMPase Li cell: inactive

Results for CN(C)CCCN1C(=O)C(O)=C(C(=O)c2cc3ccccc3o2)C1c1ccccc1 (stereo not drawn) ?
HPGD inh: inactive; PNC assembly inh: inactive; NPSR antagonist: inconclusive; IMPase cell inh: inconclusive; ALDH1A1 block: inactive; IMPase Li cell: 10µM

What do the screens show for `Cc1ccc(S(=O)(=O)NCCNC(=O)c2cc(OCC(F)(F)F)ccc2OCC(F)(F)F)cc1`?
HPGD inh: inconclusive; PNC assembly inh: inconclusive; NPSR antagonist: inactive; IMPase cell inh: inactive; ALDH1A1 block: inconclusive; IMPase Li cell: 11µM

How did C=CCn1c(O)c(N=NC(=O)OC(C)(C)C)c2ccccc21 do in these assays?
HPGD inh: inconclusive; PNC assembly inh: -100.0; NPSR antagonist: inactive; IMPase cell inh: inactive; ALDH1A1 block: inconclusive; IMPase Li cell: inactive

What do the screens show for `O=C(O)C1=C[C@@H](C2CC2)C[C@@H](OCc2ccc(CO)cc2)O1`?
NPSR antagonist: inactive; ALDH1A1 block: inactive; IMPase Li cell: inactive

How did O=C(CCCOc1ccc(Cl)cc1Cl)N1CCc2ccccc2C1 do in these assays?
HPGD inh: 2.51µM; PNC assembly inh: inactive; NPSR antagonist: inactive; IMPase cell inh: inactive; ALDH1A1 block: inactive; IMPase Li cell: inactive

How did Cc1cc2n(n1)SC(Nc1cccc3ccccc13)N2 (stereo not drawn) do in these assays?
HPGD inh: inactive; PNC assembly inh: inactive; NPSR antagonist: inactive; IMPase cell inh: inactive; ALDH1A1 block: 12.6µM; IMPase Li cell: inactive

Results for O=C(CCl)N=c1sccn1Cc1cccc2ccccc12 ?
NPSR antagonist: inactive; ALDH1A1 block: 20µM; IMPase Li cell: inactive

What do the screens show for `CSc1nnc2n(-c3ccccc3)c(=O)c3c4c(sc3n12)CCC4`?
HPGD inh: inactive; PNC assembly inh: inactive; NPSR antagonist: inactive; IMPase cell inh: inactive; ALDH1A1 block: inactive; IMPase Li cell: inactive
